# Measurements from PubChem BioAssay AID651808 (Broad Institute, 2012).
# Inconclusive results are not listed. Active and inactive are the calls of the source. No rule for the calls is given here.
# Assay: dose response, DH231 delta cqsS, luminescence, dry powder (AID 651808)
# Conditions: V. cholerae DH231 delta cqsS, luxCDABE luminescence, 6 h, stronger effect = higher value
structure (smiles),measurement,setting,value
CCn1nnc(NCc2ccc(C)cc2)n1,max activity (light induction),"at 0.35 µM, test 2",39.1% (inactive)
CC(C)c1ccc(CNc2nnnn2C)cc1,max activity (light induction),"measured here: test 1 replicate run, at 0.0042 µM, test 1",39.1%
CCCn1nnnc1NCc1ccccc1Cl,max activity (light induction),"measured here: test 1 replicate run, at 0.35 µM, test 1",43.6%
